From PubChem BioAssay (NCATS)
Records with an inconclusive call do not appear. The source made the active and inactive calls. Calls come from the whole dose curve; as a rule, active = well fitted inhibition curve with a large enough effect; inconclusive = small, poorly fitted or top-dose-only effect; inactive = flat fitted curve, though single readings scatter.

tested on: CP215; test: qHTS profiling for inhibitors of Plasmodium falciparum proliferation (AID 504749); note: nearly all actives have a fitted effect of over 60% in size; settings: P. falciparum in erythrocytes, SYBR Green DNA, 72 h; series mostly up to 28.7 µM
Summary of the method: (§1)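 SYBR Green fluorescence (ex 485 nm, em 535 nm) reports parasite DNA after 72 h compound exposure of infected red cells at 0.3% parasitemia, 2.5% hematocrit; signal normalized to 0.29 uM artemisinin and vehicle wells.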
Potency is the fitted concentration of half-maximal effect.

Potency, active:
CCC(C(=O)O)C1OC(C(C)C(O)C(C)C(=O)C(CC)C2OC3(C=CC(O)C4(CCC(C)(C5CCC(O)(CC)C(C)O5)O4)O3)C(C)CC2C)C(C)CC1C (stereo not drawn) 0.0601 µM, COC1CC2CCC(C)[C@](O)(O2)C(=O)C(=O)N2CCCCC2C(=O)OC(C(C)CC2CCC(O)C(OC)C2)CC(=O)C(C)/C=C(/C)C(O)C(OC)C(=O)C(C)CC(C)C=CC=C/C=C\1C (stereo partly drawn) 1.51 µM, CN[C@H](C)CCC=C(C)C 0.601 µM

Potency, inactive:
CC1(C)OC[C@@H]2O[C@@]3(C(=O)O)OC(C)(C)O[C@@H]3[C@@H]2O1, Cc1ccccc1N1C(=O)c2cc(N)ccc2N/C1=C\F, O=C1C(I)=CC(=C(c2cc(I)c(O)c(I)c2)c2ccccc2C(=O)O)C=C1I, NC(=O)NC(CCC(=O)O)C(=O)O (stereo not drawn), CC(=O)OCC(=O)[C@@]1(O)CCC2C3C[C@H](C)C4=CC(=O)C=CC4(C)C3C(O)CC21C (stereo partly drawn), CC1(C)C2CC[C@]1(C)[C@@H](O)C2, OCC1O[C@H](Oc2ccc(O)cc2)C(O)C(O)C1O (stereo partly drawn), Nc1nc(F)nc2c1ncn2[C@@H]1O[C@H](CO)[C@@H](O)[C@H]1O, CC1OC(OC2CCC3(C)C(CCC4C3CC(O)C3(C)C(C5=CC(=O)OC5)CCC43O)C2)CC(O)C1OC1CC(O)C(OC2CC(O)C(OC3OC(CO)C(O)C(O)C3O)C(C)O2)C(C)O1 (stereo not drawn), CC1OC(OCC2OC(Oc3c(-c4ccc(OCCO)c(OCCO)c4)oc4cc(OCCO)cc(O)c4c3=O)C(O)C(O)C2O)[C@@H](O)C(O)C1O (stereo partly drawn)

tested on: CP217; test: as above; settings: P. falciparum in erythrocytes, SYBR Green DNA, 72 h; series mostly up to 28.7 µM
Summary of the method: as §1

Potency, active:
CCCCC(=O)OCC(=O)[C@]1(O)Cc2c(O)c3c(c(O)c2[C@H](OC2CC(NC(=O)C(F)(F)F)C(O)C(C)O2)C1)C(=O)c1c(OC)cccc1C3=O (stereo partly drawn) 3.16 µM, C[C@H]1[C@@H](OC(=O)CCC(=O)O)OC2OC3(C)CC[C@H]4[C@H](C)CC[C@@H]1[C@@]24OO3 (stereo partly drawn) 0.0071 µM, COc1cc2c(cc1O)CCN[C@@]21CS[C@H]2c3c(OC(C)=O)c(C)c4c(c3C(COC1=O)N1C2C2c3c(cc(C)c(OC)c3O)CC([C@@H]1O)N2C)OCO4 (stereo partly drawn) 0.0032 µM, C[n+]1c2cc(N)ccc2cc2ccc(N)cc21 0.891 µM, CC[C@@]1(O)C[C@H](O[C@H]2C[C@@H](N(C)C)[C@@H](O[C@H]3C[C@@H](O)[C@@H](O[C@H]4CCC(=O)[C@@H](C)O4)[C@@H](C)O3)[C@@H](C)O2)c2c(cc3c(c2O)C(=O)c2c(O)cccc2C3=O)[C@H]1C(=O)OC 0.251 µM, CCC(C(=O)O)C1OC(C(C)C(O)C(C)C(=O)C(CC)C2OC3(C=CC(O)C4(CCC(C)(C5CCC(O)(CC)C(C)O5)O4)O3)C(C)CC2C)C(C)CC1C (stereo not drawn) 0.178 µM, COC1CC2CCC(C)[C@](O)(O2)C(=O)C(=O)N2CCCCC2C(=O)OC(C(C)CC2CCC(O)C(OC)C2)CC(=O)C(C)/C=C(/C)C(O)C(OC)C(=O)C(C)CC(C)C=CC=C/C=C\1C (stereo partly drawn) 3.55 µM, CN[C@H](C)CCC=C(C)C 0.355 µM

Potency, inactive:
CCCCCCCCCCCCCCCC(=O)OC[C@H](O)[C@H]1OC[C@@H](O)[C@@H]1O, C[C@H]1OC(OC2C(O)[C@@H](O)C(OC3C(O)[C@@H](O)C(O)O[C@@H]3CO)O[C@@H]2CO)[C@H](O)C(O)C1N[C@H]1C=C(CO)[C@@H](O)[C@H](O)C1O (stereo partly drawn), CCN(CC)CC(=O)Nc1c(C)cc(C)cc1C, CC(=O)N[C@H]1[C@H](O[C@@H]2c3ccc(c(Cl)c3)Oc3cc4cc(c3O[C@@H]3O[C@H](CO)[C@@H](O)[C@H](O)C3C)Oc3ccc(cc3Cl)C[C@H]3NC(=O)[C@@H](N)c5ccc(O)c(c5)Oc5cc(O)cc(c5)[C@H](NC3=O)C(=O)N[C@H]4C(=O)N[C@H]3C(=O)N[C@@H]2C(=O)N[C@@H](C(=O)O)c2cc(O)cc(O[C@H]4O[C@H](CO)[C@@H](O)C(O)[C@@H]4O)c2-c2cc3ccc2O)O[C@H](CO)[C@@H](O)[C@@H]1O (stereo partly drawn), NC(=O)c1ncn(C2OC(CO)C(O)C2O)c1N (stereo not drawn), CC1(Cn2ccnn2)[C@H](C(=O)O)N2C(=O)C[C@H]2S1(=O)=O (stereo partly drawn), CN(C)CC/C=C1\c2ccccc2COc2ccc(CC(=O)O)cc21, CCCC(=O)O[C@]1(C(=O)COC(C)=O)CC[C@H]2C3C[C@H](F)C4=CC(=O)C=CC4(C)[C@@]3(F)[C@@H](O)CC21C (stereo partly drawn), OCCN1CC(O)C(O)C(O)C1CO (stereo not drawn), CC(CCC(=O)O)C1CCC2C3C(=O)C[C@@H]4CC(=O)CC[C@@]4(C)C3CC(=O)[C@]12C (stereo partly drawn), O=C(OC[C@@H]1O[C@@](O)(COC(=O)c2cccnc2)[C@H](OC(=O)c2cccnc2)[C@H]1OC(=O)c1cccnc1)c1cccnc1, O=[N+]([O-])O[C@H]1CO[C@H]2[C@@H]1OC[C@H]2O, COc1cccc(OC)c1C(=O)NC1C(=O)N2C1SC(C)(C)C2C(=O)O (stereo not drawn), NC[C@@H]1O[C@H](OC2[C@@H](CO)O[C@@H](OC3[C@H](O)[C@H](N)C[C@H](N)[C@H]3OC3O[C@H](CO)[C@@H](O)[C@H](O)[C@@H]3N)[C@H]2O)C(N)[C@H](O)[C@@H]1O (stereo partly drawn), Cc1ccc(S(=O)(=O)NC(=O)NC(C)Cc2ccccc2)cc1 (stereo not drawn), OCCOC[C@H]1O[C@H](OCCO)[C@H](OCCO)[C@@H](OCCO)[C@@H]1OCCO (tested in a mixture with another compound), C[S+](C)CC[C@H](N)C(=O)O, CC[C@@H]1/C=C(\C)C[C@H](C)C[C@H](OC)[C@H]2O[C@@](O)(C(=O)C(=O)N3CCCC[C@H]3C(=O)O[C@H](/C(C)=C/[C@@H]3CC[C@H](Cl)[C@H](OC)C3)[C@H](C)[C@@H](O)CC1=O)[C@H](C)C[C@@H]2OC, NC(=O)C1CC2(NC(=O)NC2=O)c2cc(F)ccc2O1 (stereo not drawn), CN1[C@@H]2CC[C@@H]1CC(OC(=O)[C@H](CO)c1ccccc1)C2 (stereo partly drawn), CCCCCCCCCCCC(=O)OCC(O)C1OCC(O)C1O (stereo not drawn), C/C1=C2/[N-]C(C(CC(N)=O)[C@@]2(C)CCC(=O)NCC(C)OP(=O)([O-])O[C@H]2[C@@H](O)[C@@H](n3cnc4cc(C)c(C)cc43)O[C@@H]2CO)[C@]2(C)N=C(/C(C)=C3N=C(/C=C4N=C1C(CCC(N)=O)C\4(C)C)[C@@H](CCC(N)=O)[C@]\3(C)CC(N)=O)[C@@H](CCC(N)=O)[C@]2(C)CC(N)=O.CC(=O)O.[Co] (stereo partly drawn), CC1(C)OC[C@@H]2O[C@@]3(C(=O)O)OC(C)(C)O[C@@H]3[C@@H]2O1, Cc1ccccc1N1C(=O)c2cc(N)ccc2N/C1=C\F, O=C1C(I)=CC(=C(c2cc(I)c(O)c(I)c2)c2ccccc2C(=O)O)C=C1I, NC(=O)NC(CCC(=O)O)C(=O)O (stereo not drawn), CC(=O)OCC(=O)[C@@]1(O)CCC2C3C[C@H](C)C4=CC(=O)C=CC4(C)C3C(O)CC21C (stereo partly drawn), CC1(C)C2CC[C@]1(C)[C@@H](O)C2, OCC1O[C@H](Oc2ccc(O)cc2)C(O)C(O)C1O (stereo partly drawn), Nc1nc(F)nc2c1ncn2[C@@H]1O[C@H](CO)[C@@H](O)[C@H]1O, CC1OC(OC2CCC3(C)C(CCC4C3CC(O)C3(C)C(C5=CC(=O)OC5)CCC43O)C2)CC(O)C1OC1CC(O)C(OC2CC(O)C(OC3OC(CO)C(O)C(O)C3O)C(C)O2)C(C)O1 (stereo not drawn), CC1OC(OCC2OC(Oc3c(-c4ccc(OCCO)c(OCCO)c4)oc4cc(OCCO)cc(O)c4c3=O)C(O)C(O)C2O)[C@@H](O)C(O)C1O (stereo partly drawn)
